36 sequences from PMC5700166 can be followed below.

Experiment [1] deals with T1, GST-Nv-NF-kB (Ser allele) (Nematostella vectensis, UniProt A7UNT2 2-411).
T1 sequence: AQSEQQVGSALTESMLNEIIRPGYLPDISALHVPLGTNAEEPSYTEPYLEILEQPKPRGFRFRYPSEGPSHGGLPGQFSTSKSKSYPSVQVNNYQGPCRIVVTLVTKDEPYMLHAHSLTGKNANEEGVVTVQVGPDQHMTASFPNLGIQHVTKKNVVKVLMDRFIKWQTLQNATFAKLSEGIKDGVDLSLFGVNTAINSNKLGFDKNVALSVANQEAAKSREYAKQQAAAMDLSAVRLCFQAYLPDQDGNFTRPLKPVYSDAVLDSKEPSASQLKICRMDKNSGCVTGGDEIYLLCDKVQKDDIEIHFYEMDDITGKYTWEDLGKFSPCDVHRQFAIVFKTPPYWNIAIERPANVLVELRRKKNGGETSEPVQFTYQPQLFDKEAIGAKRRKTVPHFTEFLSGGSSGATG
Description: protein-binding microarray (PBM); PBM: ~300 nM protein, 6 mM HEPES pH 7.8, 80 mM KCl, 0.5 mM EDTA, 0.5 mM EGTA, 6% glycerol, 35 ng/ul poly-dIdC, 1% milk, 1 h, room temperature; Ap Aiptasia and Nv Nematostella (sea anemones) / Co Capsaspora / Aq Amphimedon (sponge) / Dm Drosophila / Hu human; RHD is the Rel homology domain; high values mean tight binding. The note with it: dsDNA, one strand shown.

Experiment [2] addresses GST-Hu-p50 (Homo sapiens, UniProt P19838 7-356). The experiment is described as above. The note with it: dsDNA, one strand shown.

Sequence of GST-Hu-p50 (P19838 7-356): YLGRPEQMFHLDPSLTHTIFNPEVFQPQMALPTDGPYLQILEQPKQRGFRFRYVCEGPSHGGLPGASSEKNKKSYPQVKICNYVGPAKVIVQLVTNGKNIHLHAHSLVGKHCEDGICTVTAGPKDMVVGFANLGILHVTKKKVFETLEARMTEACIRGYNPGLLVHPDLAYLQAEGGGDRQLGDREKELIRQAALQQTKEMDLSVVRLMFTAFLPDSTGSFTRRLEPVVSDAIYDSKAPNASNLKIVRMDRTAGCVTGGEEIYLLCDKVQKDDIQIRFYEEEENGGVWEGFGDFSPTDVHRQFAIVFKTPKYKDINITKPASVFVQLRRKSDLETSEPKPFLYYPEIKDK

On to “CCGATTAACATCACCAAATTCCCTGATGTTAATCGGGTCTTGATTCGCTTGACGCTGCTG”, for which the binding signal in experiment [1] amounted to 6.26 z-score; in experiment [2], 4.49 z-score.

With “CCGATTAACATCAAGCGTTTCCCTGATGTTAATCGGGTCTTGATTCGCTTGACGCTGCTG”, the binding signal worked out at 3.6 z-score in experiment [1] and 1.47 z-score in experiment [2].

Turning to “CCGATTAACATCAGGGGAATGACTGATGTTAATCGGGTCTTGATTCGCTTGACGCTGCTG”, the binding signal worked out at 6.22 z-score in experiment [1] and 4.83 z-score in experiment [2].

Take “CCGATTAACATCAAGGGATTCCCTGATGTTAATCGGGTCTTGATTCGCTTGACGCTGCTG”: the binding signal is 4.98 z-score in experiment [1] and 3.73 z-score in experiment [2].

Turning to “CCGATTAACATCAAGGGAAACCCTGATGTTAATCGGGTCTTGATTCGCTTGACGCTGCTG”, the values for the binding signal in experiment [1] and in experiment [2] were 4.43 z-score and 2.93 z-score, respectively.

On to “CCGATTAACATCAGGGGGCGCACTGATGTTAATCGGGTCTTGATTCGCTTGACGCTGCTG”, for which the values for the binding signal in experiment [1] and in experiment [2] were 2.76 z-score and 4.11 z-score, respectively.

As to “CCGATTAACATCAAGCAATTCCCTGATGTTAATCGGGTCTTGATTCGCTTGACGCTGCTG”, the results for the binding signal in experiment [1] and in experiment [2] were 3.87 z-score and 2.99 z-score, respectively.

Take “CCGATTAACATCAAGGAATACCCTGATGTTAATCGGGTCTTGATTCGCTTGACGCTGCTG”: the binding signal in experiment [1] was 4.74 z-score; in experiment [2], 4.19 z-score.

With “CCGATTAACATCACGAAAATCCCTGATGTTAATCGGGTCTTGATTCGCTTGACGCTGCTG”, the binding signal in experiment [1] was 4.09 z-score; in experiment [2] it was 4.05 z-score.

As to “CCGATTAACATCAGGGGCTGTACTGATGTTAATCGGGTCTTGATTCGCTTGACGCTGCTG”, the binding signal came to 2.32 z-score in experiment [1] and 3.36 z-score in experiment [2].

With “CCGATTAACATCAGGGCAGTACCTGATGTTAATCGGGTCTTGATTCGCTTGACGCTGCTG”, the binding signal in experiment [1] came to 2.24 z-score; in experiment [2] it was 2.22 z-score.

As for “CCGATTAACATCAAGCGTTCCCCTGATGTTAATCGGGTCTTGATTCGCTTGACGCTGCTG”, the binding signal was determined as 6.39 z-score in experiment [1] and 3.66 z-score in experiment [2].

For “CCGATTAACATCAGGGCAGCCCCTGATGTTAATCGGGTCTTGATTCGCTTGACGCTGCTG”, the values for the binding signal in experiment [1] and in experiment [2] were 2.79 z-score and 4.31 z-score, respectively.

For “CCGATTAACATCAGGAAACTACCTGATGTTAATCGGGTCTTGATTCGCTTGACGCTGCTG”, the binding signal in experiment [1] was 3.83 z-score; in experiment [2], 3.87 z-score.

Take “CCGATTAACATCAATCGGGAAATTGATGTTAATCGGGTCTTGATTCGCTTGACGCTGCTG”: the binding signal in experiment [1] worked out at 3.66 z-score; in experiment [2], 2.28 z-score.

As for “CCGATTAACATCAAACAAACCCCTGATGTTAATCGGGTCTTGATTCGCTTGACGCTGCTG”, the binding signal came out at 2.48 z-score in experiment [1] and 3.95 z-score in experiment [2].

In the case of “CCGATTAACATCAAGAGACCCCCTGATGTTAATCGGGTCTTGATTCGCTTGACGCTGCTG”, the figures for the binding signal in experiment [1] and in experiment [2] were 2.79 z-score and 3.43 z-score, respectively.

For the sequence “CCGATTAACATCAAGTACCCCCATGATGTTAATCGGGTCTTGATTCGCTTGACGCTGCTG”, the binding signal was determined as 3.01 z-score in experiment [1] and 2.36 z-score in experiment [2].

“CCGATTAACATCACCGAATTTGGTGATGTTAATCGGGTCTTGATTCGCTTGACGCTGCTG”: the results for the binding signal in experiment [1] and in experiment [2] were 1.14 z-score and 2.09 z-score, respectively.

Consider “CCGATTAACATCAGGCAAGTCCCTGATGTTAATCGGGTCTTGATTCGCTTGACGCTGCTG”, for which the values for the binding signal in experiment [1] and in experiment [2] were 3.07 z-score and 3.44 z-score, respectively.

Regarding “CCGATTAACATCAGGGGAGAATATGATGTTAATCGGGTCTTGATTCGCTTGACGCTGCTG”, the binding signal in experiment [1] is 6.21 z-score; in experiment [2], 4.46 z-score.

Regarding “CCGATTAACATCAGGAGAACCCCTGATGTTAATCGGGTCTTGATTCGCTTGACGCTGCTG”, the binding signal in experiment [1] was 1.24 z-score; in experiment [2], 3.68 z-score.

As to “CCGATTAACATCAATTACCCCCCTGATGTTAATCGGGTCTTGATTCGCTTGACGCTGCTG”, the binding signal in experiment [1] amounted to 5.22 z-score; in experiment [2] it was 4.35 z-score.

In the case of “CCGATTAACATCAGGGTATTACCTGATGTTAATCGGGTCTTGATTCGCTTGACGCTGCTG”, the figures for the binding signal in experiment [1] and in experiment [2] were 4.88 z-score and 3.33 z-score, respectively.

In the case of “CCGATTAACATCACCCAGGGAAATGATGTTAATCGGGTCTTGATTCGCTTGACGCTGCTG”, the figures for the binding signal in experiment [1] and in experiment [2] were 1.97 z-score and 2.01 z-score, respectively.

On to “CCGATTAACATCAAAATTCCCAATGATGTTAATCGGGTCTTGATTCGCTTGACGCTGCTG”, for which the binding signal in experiment [1] was found to be 4.95 z-score; in experiment [2] it was 4.21 z-score.

For “CCGATTAACATCAGAAATCCCGCTGATGTTAATCGGGTCTTGATTCGCTTGACGCTGCTG”, the binding signal in experiment [1] and in experiment [2] was 2.45 z-score in each case.

Take “CCGATTAACATCAGGAACTACCCTGATGTTAATCGGGTCTTGATTCGCTTGACGCTGCTG”: the binding signal in experiment [1] stood at 2.02 z-score; in experiment [2], 2.58 z-score.

In the case of “CCGATTAACATCAGGCCGTCCCCTGATGTTAATCGGGTCTTGATTCGCTTGACGCTGCTG”, the binding signal in experiment [1] was 3.43 z-score; in experiment [2], 3.86 z-score.

“CCGATTAACATCAGGGGGTGTTATGATGTTAATCGGGTCTTGATTCGCTTGACGCTGCTG”: the binding signal in experiment [1] is 4.85 z-score; in experiment [2] it was 5.17 z-score.

As for “CCGATTAACATCAGGGAGATTTGTGATGTTAATCGGGTCTTGATTCGCTTGACGCTGCTG”, the binding signal stood at 3.43 z-score in experiment [1] and 3.58 z-score in experiment [2].

As to “CCGATTAACATCAAAGTACCCCCTGATGTTAATCGGGTCTTGATTCGCTTGACGCTGCTG”, the results for the binding signal in experiment [1] and in experiment [2] were 5.79 z-score and 4.53 z-score, respectively.

Regarding “CCGATTAACATCAGGAGATTCCCTGATGTTAATCGGGTCTTGATTCGCTTGACGCTGCTG”, the binding signal is 4.04 z-score in experiment [1] and 4.59 z-score in experiment [2].

On to “CCGATTAACATCAATTTCCCGCCTGATGTTAATCGGGTCTTGATTCGCTTGACGCTGCTG”, for which the binding signal in experiment [1] came to 4.4 z-score; in experiment [2] it was 2.33 z-score.

On to “CCGATTAACATCAGTCCCTAAGCTGATGTTAATCGGGTCTTGATTCGCTTGACGCTGCTG”, for which the results for the binding signal in experiment [1] and in experiment [2] were 1.05 z-score and 2.51 z-score, respectively.

In the case of “CCGATTAACATCAACGGGAATTCTGATGTTAATCGGGTCTTGATTCGCTTGACGCTGCTG”, the binding signal worked out at 5.37 z-score in experiment [1] and 3.82 z-score in experiment [2].
